# Experimental data published in PubChem BioAssay (EPA / NIEHS).
# Calls of active or inactive are those of the source. How the source made its calls: active means hit-call score of the fitted dose curve at least 0.9, where 1 is the maximum; inactive means score below 0.9.
# Key:
# Details in all cases: mRNA level, 48 h; actives raise or lower the signal
# [1] = read-out: growth arrest and DNA damage 45 (GADD45A), GADD45A (gene 1647); assay: LTEA_HepaRG_GADD45A: Life Technologies and Expression Analysis (LTEA) Assay for growth arrest and DNA damage 45 (GADD45A) using HepaRG (AID 2283458)
# Procedure, shortened: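 Eight-point concentration-response in HepaRG cells: 48 h chemical exposure, 0.5% DMSO vehicle, top dose 100 uM. Normalized qRT-PCR mRNA readout with bidirectional fitting relative to DMSO.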
# [2] = read-out: Forkhead box O3 (FOXO3), FOXO3 (gene 2309); assay: LTEA_HepaRG_FOXO3: Life Technologies and Expression Analysis (LTEA) Assay for Forkhead box O3 (FOXO3) using HepaRG (AID 2283459)
# Procedure, shortened: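 qRT-PCR readout of FOXO3 transcript, normalized to three housekeeping genes (ACTB, GAPDH, POLR2A); gain or loss fitted against 0.5% DMSO vehicle. HepaRG cells, 48 h chemical exposure, 8-point half-log series, top 100 uM.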
# [3] = read-out: ABC Transporter (ABCB1), ABCB1 (gene 5243); assay: LTEA_HepaRG_ABCB1: Life Technologies and Expression Analysis (LTEA) Assay for ABC Transporter (ABCB1) using HepaRG (AID 2283460)
# Procedure, shortened: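 HepaRG, 48 h exposure, 8-pt half-log series from 100 uM, 0.5% DMSO vehicle, duplicates. Readout: ABCB1 transcript by Fluidigm TaqMan qRT-PCR, housekeeping-normalized; bidirectional curve fit vs DMSO baseline.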
# [4] = read-out: growth arrest and DNA damage 45 (GADD45B), GADD45B (gene 4616); assay: LTEA_HepaRG_GADD45B: Life Technologies and Expression Analysis (LTEA) Assay for growth arrest and DNA damage 45 (GADD45B) using HepaRG (AID 2283461)
# Procedure, shortened: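 Differentiated HepaRG cells, plated 48 h then switched to serum-free induction medium, were exposed 48 h in duplicate to eight half-log concentrations from 100 uM in 0.5% DMSO; mRNA quantified by qRT-PCR, normalized to ACTB/GAPDH/POLR2A, bidirectional fit versus DMSO.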
# [5] = read-out: ABC Transporter (ABCC3), ABCC3 (gene 8714); assay: LTEA_HepaRG_ABCC3: Life Technologies and Expression Analysis (LTEA) Assay for ABC Transporter (ABCC3) using HepaRG (AID 2283462)
# Procedure, shortened: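 HepaRG cells in serum-free induction medium were exposed for 48 h in duplicate to 8-point half-log concentrations topping at 100 uM in 0.5% DMSO. ABCC3 mRNA was measured by qRT-PCR normalized to ACTB, GAPDH and POLR2A, with bidirectional fitting versus DMSO.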
# [6] = read-out: ABC Transporter (ABCB11), ABCB11 (gene 8647); assay: LTEA_HepaRG_ABCB11: Life Technologies and Expression Analysis (LTEA) Assay for ABC Transporter (ABCB11) using HepaRG (AID 2283463)
# Procedure, shortened: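 HepaRG, 48 h exposure, 8-pt half-log CRC top 100 uM, 0.5% DMSO vehicle, duplicates. Readout: TaqMan qRT-PCR of ABCB11 mRNA, housekeeping-normalized (ACTB/GAPDH/POLR2A). Bidirectional fit vs DMSO baseline.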
# [7] = read-out: ABC Transporter (ABCC2), ABCC2 (gene 1244); assay: LTEA_HepaRG_ABCC2: Life Technologies and Expression Analysis (LTEA) Assay for ABC Transporter (ABCC2) using HepaRG (AID 2283464)
# Procedure, shortened: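 HepaRG cells were plated 48 h, switched to serum-free induction medium, then exposed in duplicate for 48 h to 8 concentrations (top 100 uM, half-log steps, 0.5% DMSO). ABCC2 mRNA was measured by qRT-PCR normalized to ACTB/GAPDH/POLR2A; bidirectional fitting versus DMSO.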
# [8] = read-out: Broad substrate specificity ATP-binding cassette transporter ABCG2 (Homo sapiens) (UniProt Q9UNQ0); assay: LTEA_HepaRG_ABCG2: Life Technologies and Expression Analysis (LTEA) Assay for ABC Transporter (ABCG2) using HepaRG (AID 2283465)
# Procedure, shortened: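 HepaRG, 48 h exposure, 8-pt half-log series from 100 uM, 0.5% DMSO vehicle, duplicates. Readout: ABCG2 transcript by qRT-PCR (Fluidigm array), housekeeping-normalized; bidirectional curve fit relative to DMSO baseline.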
# [9] = read-out: ATP-citrate lyase (ACLY), ACLY (gene 47); assay: LTEA_HepaRG_ACLY: Life Technologies and Expression Analysis (LTEA) Assay for ATP-citrate lyase (ACLY) using HepaRG (AID 2283466)
# Procedure, shortened: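 qRT-PCR readout of ACLY transcript after 48 h chemical treatment of HepaRG cells; expression normalized to three housekeeping genes. Eight-point half-log series, highest 100 uM, 0.5% DMSO vehicle. Gain or loss fitted against DMSO baseline.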
# [10] = read-out: Peroxisomal acyl-coenzyme A oxidase 1 (ACOX1) gene, ACOX1 (gene 51); assay: LTEA_HepaRG_ACOX1: Life Technologies and Expression Analysis (LTEA) Assay for Peroxisomal acyl-coenzyme A oxidase 1 (ACOX1) gene using HepaRG (AID 2283467)
# Procedure, shortened: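 HepaRG, 48 h chemical exposure, 8-pt half-log series from 100 uM top, 0.5% DMSO vehicle, duplicates. Readout: ACOX1 mRNA by Fluidigm qRT-PCR, housekeeping-normalized; bidirectional fit vs DMSO baseline.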
# [11] = read-out: Alkaline Phosphatase, Placental (ALPP) gene, ALPP (gene 250); assay: LTEA_HepaRG_ALPP: Life Technologies and Expression Analysis (LTEA) Assay for Alkaline Phosphatase, Placental (ALPP) gene using HepaRG (AID 2283468)
# Procedure, shortened: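 Differentiated human HepaRG cells were plated and cultured 48 h, then exposed in duplicate for 48 h in serum-free induction medium to eight half-log concentrations from 100 uM in 0.5% DMSO. ALPP mRNA was measured by TaqMan qRT-PCR, normalized to ACTB, GAPDH, POLR2A.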
# [12] = read-out: Bcl-2 (BAX) gene, BAX (gene 581); assay: LTEA_HepaRG_BAX: Life Technologies and Expression Analysis (LTEA) Assay for Bcl-2 (BAX) gene using HepaRG (AID 2283470)
# Procedure, shortened: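 Human HepaRG cells treated in duplicate for 48 h across eight concentrations (max 100 uM, 0.5% DMSO); BAX expression measured by qRT-PCR.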
# [13] = read-out: adenosine kinase (ADK) gene, ADK (gene 132); assay: LTEA_HepaRG_ADK: Life Technologies and Expression Analysis (LTEA) Assay for adenosine kinase (ADK) gene using HepaRG (AID 2283471)
# Procedure, shortened: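 Read-out is ADK transcript level measured by qRT-PCR and normalised to three housekeeping genes. Cells are human HepaRG, dosed for 48 h at up to 100 uM in 0.5% DMSO. Gain or loss of signal is fitted against DMSO controls.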
# BCL2L11 (gene 10018) = assay: LTEA_HepaRG_BCL2L11: Life Technologies and Expression Analysis (LTEA) Assay for Bcl-2 (BCL2L11) gene using HepaRG (AID 2283473)
# Procedure, shortened: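 Differentiated human HepaRG cells in serum-free induction medium were exposed in duplicate for 48 h to eight concentrations (top 100 uM, half-log steps, 0.5% DMSO). BCL2L11 mRNA was quantified by TaqMan qRT-PCR, normalized to ACTB/GAPDH/POLR2A, bidirectional fit versus DMSO.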
# [14] = read-out: Apolipoprotein A-V (APOA5) gene, APOA5 (gene 116519); assay: LTEA_HepaRG_APOA5: Life Technologies and Expression Analysis (LTEA) Assay for Apolipoprotein A-V (APOA5) gene using HepaRG (AID 2283474)
# Procedure, shortened: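 Differentiated human HepaRG cells were exposed in duplicate for 48 h to eight half-log concentrations from 100 uM in 0.5% DMSO. APOA5 mRNA was quantified by TaqMan qRT-PCR, normalized to ACTB, GAPDH and POLR2A, and fitted bidirectionally against DMSO.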
# [15] = read-out: Apoptosis regulator Bcl-2 (Homo sapiens) (UniProt P10415); assay: LTEA_HepaRG_BCL2: Life Technologies and Expression Analysis (LTEA) Assay for Bcl-2 gene using HepaRG (AID 2283475)
# Procedure, shortened: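 Each chemical was tested in duplicate on HepaRG cultures held in serum-free induction medium for 48 h, highest concentration 100 uM with half-log dilutions. Transcript levels came from multiplexed qRT-PCR, normalised to housekeeping genes; activity was scored in either direction relative to DMSO.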
# [16] = read-out: Bcl-2 (BID) gene, BID (gene 637); assay: LTEA_HepaRG_BID: Life Technologies and Expression Analysis (LTEA) Assay for Bcl-2 (BID) gene using HepaRG (AID 2283476)
# Procedure, shortened: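 Assay used HepaRG hepatic cells treated 48 h in serum-free medium with half-log dilutions from 100 uM. Endpoint: BID mRNA, qRT-PCR, normalized to ACTB/GAPDH/POLR2A.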
# Caspase-3 (Homo sapiens) = Caspase-3 (Homo sapiens) (UniProt P42574); assay: LTEA_HepaRG_CASP3: Life Technologies and Expression Analysis (LTEA) Assay for cysteine-aspartic acid protease (CASP3) using HepaRG (AID 2283477)
# Sequence of Caspase-3 (Homo sapiens) (P42574 whole entry, looked up): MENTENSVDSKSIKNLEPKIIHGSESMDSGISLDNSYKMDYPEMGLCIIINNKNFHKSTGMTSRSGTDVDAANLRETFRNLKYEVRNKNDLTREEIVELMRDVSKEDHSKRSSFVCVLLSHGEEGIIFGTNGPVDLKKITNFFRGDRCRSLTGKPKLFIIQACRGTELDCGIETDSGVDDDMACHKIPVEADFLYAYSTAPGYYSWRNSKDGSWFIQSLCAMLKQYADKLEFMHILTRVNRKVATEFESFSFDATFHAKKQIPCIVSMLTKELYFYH
# Procedure, shortened: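 Differentiated human HepaRG cells in serum-free induction medium were exposed 48 h to 8-point half-log concentrations from 100 uM (0.5% DMSO vehicle). CASP3 mRNA was measured by qRT-PCR, normalised to ACTB, GAPDH and POLR2A, with bidirectional fitting against DMSO.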
# [17] = read-out: Bcl-2 (BAD) gene, BAD (gene 572); assay: LTEA_HepaRG_BAD: Life Technologies and Expression Analysis (LTEA) Assay for Bcl-2 (BAD) gene using HepaRG (AID 2283469)
# Procedure, shortened: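 HepaRG, 48 h exposure, 8-pt half-log curve from 100 uM in 0.5% DMSO, duplicates. Readout: TaqMan qRT-PCR for BAD mRNA, housekeeping-normalised (ACTB/GAPDH/POLR2A); gain or loss fitted against DMSO baseline.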
# Sequence of Apoptosis regulator Bcl-2 (Homo sapiens) (P10415 whole entry, looked up): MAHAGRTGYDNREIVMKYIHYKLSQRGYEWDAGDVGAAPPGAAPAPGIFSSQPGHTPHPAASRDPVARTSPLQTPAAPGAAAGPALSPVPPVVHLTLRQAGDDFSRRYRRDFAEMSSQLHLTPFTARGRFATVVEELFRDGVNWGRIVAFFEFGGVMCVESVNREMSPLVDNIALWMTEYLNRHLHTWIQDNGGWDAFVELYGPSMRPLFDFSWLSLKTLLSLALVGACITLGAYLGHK
# Sequence of Broad substrate specificity ATP-binding cassette transporter ABCG2 (Homo sapiens) (Q9UNQ0 whole entry, looked up): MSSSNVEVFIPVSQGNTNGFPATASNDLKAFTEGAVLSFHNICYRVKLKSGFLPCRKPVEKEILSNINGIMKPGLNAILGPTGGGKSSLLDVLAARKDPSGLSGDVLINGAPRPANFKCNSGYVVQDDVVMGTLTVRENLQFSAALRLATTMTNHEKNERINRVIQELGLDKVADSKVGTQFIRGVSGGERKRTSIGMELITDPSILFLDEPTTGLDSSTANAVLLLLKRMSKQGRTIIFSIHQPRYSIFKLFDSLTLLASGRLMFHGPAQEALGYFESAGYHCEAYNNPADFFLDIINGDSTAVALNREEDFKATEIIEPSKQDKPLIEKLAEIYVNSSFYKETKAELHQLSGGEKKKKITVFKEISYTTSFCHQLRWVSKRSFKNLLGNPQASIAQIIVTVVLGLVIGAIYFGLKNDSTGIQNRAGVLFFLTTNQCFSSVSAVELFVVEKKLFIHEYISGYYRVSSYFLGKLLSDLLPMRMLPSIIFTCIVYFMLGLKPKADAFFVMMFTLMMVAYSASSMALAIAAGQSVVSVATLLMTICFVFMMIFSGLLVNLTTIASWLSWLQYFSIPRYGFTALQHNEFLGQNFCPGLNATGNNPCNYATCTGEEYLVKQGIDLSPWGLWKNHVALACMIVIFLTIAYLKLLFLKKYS
smiles,measurement,setting,value
CCCCC(CC)COC(=O)CCCCC(=O)OCc1ccccc1 (centres undefined),outcome,[1],inactive
same,outcome,[2],inactive
same,outcome,[3],inactive
same,outcome,[4],inactive
same,outcome,[5],inactive
same,outcome,[6],inactive
same,outcome,[7],inactive
same,outcome,[8],inactive
same,outcome,[9],inactive
same,outcome,[10],inactive
same,outcome,[11],inactive
same,outcome,[12],inactive
same,outcome,[13],inactive
same,outcome,BCL2L11 (gene 10018),inactive
same,outcome,[14],inactive
same,outcome,[15],inactive
same,outcome,[16],inactive
same,outcome,Caspase-3 (Homo sapiens),inactive
CCCCCCCCCCCCc1ccccc1S(=O)(=O)O,outcome,[1],inactive
same,AC50,[2],87.9 µM (active)
same,outcome,[3],inactive
same,outcome,[4],inactive
same,outcome,[5],inactive
same,AC50,[6],85.7 µM (active)
same,AC50,[7],12.3 µM (active)
same,AC50,[8],50 µM (active)
same,outcome,[9],inactive
same,AC50,[10],11.7 µM (active)
same,AC50,[11],91.6 µM (active)
same,outcome,[17],inactive
same,AC50,[12],50 µM (active)
same,outcome,[13],inactive
same,outcome,BCL2L11 (gene 10018),inactive
same,AC50,[14],80.3 µM (active)
same,AC50,[15],50 µM (active)
same,outcome,[16],inactive
same,outcome,Caspase-3 (Homo sapiens),inactive
NC(=O)N1C(=O)C(C(=O)c2cc(Cl)cs2)c2cc(F)c(Cl)cc21 (centres undefined),AC50,[1],36 µM (active)
same,AC50,[2],35 µM (active)
same,AC50,[3],19.4 µM (active)
same,AC50,[4],28.1 µM (active)
same,AC50,[5],12.8 µM (active)
same,AC50,[6],15.6 µM (active)
same,AC50,[7],27.7 µM (active)
same,AC50,[8],50 µM (active)
same,AC50,[9],21 µM (active)
same,AC50,[10],50 µM (active)
same,AC50,[11],50 µM (active)
same,outcome,[17],inactive
same,outcome,[12],inactive
same,AC50,[13],17.5 µM (active)
same,outcome,BCL2L11 (gene 10018),inactive
same,AC50,[14],35.1 µM (active)
same,AC50,[15],50 µM (active)
same,outcome,[16],inactive
same,AC50,Caspase-3 (Homo sapiens),19.1 µM (active)
CCOC(=O)CC(O)(CC(=O)OCC)C(=O)OCC,outcome,[1],inactive
same,outcome,[2],inactive
same,outcome,[3],inactive
same,outcome,[4],inactive
same,outcome,[5],inactive
same,outcome,[6],inactive
same,outcome,[7],inactive
same,outcome,[8],inactive
same,outcome,[9],inactive
same,outcome,[10],inactive
same,outcome,[11],inactive
same,outcome,[17],inactive
same,outcome,[12],inactive
same,outcome,[13],inactive
same,outcome,BCL2L11 (gene 10018),inactive
same,outcome,[14],inactive
same,outcome,[15],inactive
same,outcome,[16],inactive
same,outcome,Caspase-3 (Homo sapiens),inactive
Oc1cc2ccccc2c2ccccc12,outcome,[1],inactive
same,outcome,[2],inactive
same,outcome,[3],inactive
same,outcome,[4],inactive
same,outcome,[5],inactive
same,AC50,[6],38.9 µM (active)
same,outcome,[7],inactive
same,outcome,[8],inactive
same,outcome,[9],inactive
same,outcome,[10],inactive
same,outcome,[11],inactive
same,outcome,[17],inactive
same,outcome,[12],inactive
same,outcome,[13],inactive
same,outcome,BCL2L11 (gene 10018),inactive
same,outcome,[14],inactive
same,outcome,[15],inactive
same,outcome,[16],inactive
same,outcome,Caspase-3 (Homo sapiens),inactive
